From article PMC7862700, “An all-to-all approach to the identification of sequence-specific readers for epigenetic DNA modifications on cytosine”

Legend:
Experiment in all cases: DAPPL (digital affinity profiling via proximity ligation, sequencing); 10 mM Tris-HCl pH 7.5, 50 mM NaCl, 1 mM DTT, 4% glycerol, room temperature, 30 min; GST-TFs on glutathione beads, 16-mer random dsDNA library, 0.1% formaldehyde crosslink after washing; high values mean tight binding
[1] = target: T1, FLI1 (Homo sapiens, UniProt Q01543 1-452); conditions: protein: recombinant; tags: N-terminal GST; dsDNA, one strand shown
T1 sequence: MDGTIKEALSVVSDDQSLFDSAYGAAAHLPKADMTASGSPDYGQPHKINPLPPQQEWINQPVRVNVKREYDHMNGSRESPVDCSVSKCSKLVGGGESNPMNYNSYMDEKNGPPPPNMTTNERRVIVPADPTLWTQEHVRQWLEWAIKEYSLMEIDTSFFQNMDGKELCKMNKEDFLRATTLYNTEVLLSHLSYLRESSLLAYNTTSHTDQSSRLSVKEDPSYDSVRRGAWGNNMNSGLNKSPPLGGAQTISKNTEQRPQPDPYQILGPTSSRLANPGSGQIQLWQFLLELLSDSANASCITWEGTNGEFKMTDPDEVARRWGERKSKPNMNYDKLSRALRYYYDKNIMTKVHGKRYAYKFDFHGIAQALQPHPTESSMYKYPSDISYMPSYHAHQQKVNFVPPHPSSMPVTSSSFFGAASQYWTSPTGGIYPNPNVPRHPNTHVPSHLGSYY
Procedure, shortened: (§1)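 A tag-only sample was pooled with DNA-barcoded human transcription factors that had been expressed in yeast as GST fusions and captured on glutathione beads. The pools were incubated for 30 min at room temperature with 200 nmole of a random double-stranded 16-mer DNA library in Tris/NaCl/DTT/glycerol buffer, then washed, crosslinked with 0.1% formaldehyde, proximity-ligated (BsaI/T4 ligase, 1 h, 37 °C), PCR-amplified and sequenced on an Illumina NextSeq500. Binding signal is each hexamer's read frequency for a factor divided by its frequency for the tag-only sample.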

[2] = target: T2, ELK1 (Homo sapiens, UniProt P19419 1-428); conditions: protein: recombinant; tags: N-terminal GST; dsDNA, one strand shown
T2 sequence: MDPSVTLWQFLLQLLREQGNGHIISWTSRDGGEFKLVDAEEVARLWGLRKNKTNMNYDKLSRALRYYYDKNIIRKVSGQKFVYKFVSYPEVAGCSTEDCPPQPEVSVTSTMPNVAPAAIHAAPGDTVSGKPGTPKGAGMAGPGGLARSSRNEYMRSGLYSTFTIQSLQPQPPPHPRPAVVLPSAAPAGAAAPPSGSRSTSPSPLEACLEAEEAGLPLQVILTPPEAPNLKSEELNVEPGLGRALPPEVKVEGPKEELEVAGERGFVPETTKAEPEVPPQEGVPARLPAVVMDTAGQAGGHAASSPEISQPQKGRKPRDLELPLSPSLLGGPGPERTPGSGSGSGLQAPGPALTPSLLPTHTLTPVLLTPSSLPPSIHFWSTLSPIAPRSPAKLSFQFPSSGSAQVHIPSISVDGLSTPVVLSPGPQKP
Procedure, shortened: as §1

[3] = target: T3, GABPA (Homo sapiens, UniProt Q06546 1-454); conditions: protein: recombinant; tags: N-terminal GST; dsDNA, one strand shown
T3 sequence: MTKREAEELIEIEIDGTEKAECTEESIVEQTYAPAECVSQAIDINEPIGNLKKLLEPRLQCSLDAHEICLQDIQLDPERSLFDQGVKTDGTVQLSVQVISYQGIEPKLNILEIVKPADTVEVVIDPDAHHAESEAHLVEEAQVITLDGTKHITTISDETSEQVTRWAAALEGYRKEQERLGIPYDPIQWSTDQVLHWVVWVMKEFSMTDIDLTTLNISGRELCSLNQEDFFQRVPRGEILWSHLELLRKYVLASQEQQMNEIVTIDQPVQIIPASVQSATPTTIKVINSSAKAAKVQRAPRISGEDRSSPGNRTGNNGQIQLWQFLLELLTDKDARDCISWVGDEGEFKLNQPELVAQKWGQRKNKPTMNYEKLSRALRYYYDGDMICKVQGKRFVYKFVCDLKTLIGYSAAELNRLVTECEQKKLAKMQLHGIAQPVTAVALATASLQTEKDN
Procedure, shortened: as §1

[4] = target: T4, ERG (Homo sapiens, UniProt P11308 1-479); conditions: protein: recombinant; tags: N-terminal GST; dsDNA, one strand shown
T4 sequence: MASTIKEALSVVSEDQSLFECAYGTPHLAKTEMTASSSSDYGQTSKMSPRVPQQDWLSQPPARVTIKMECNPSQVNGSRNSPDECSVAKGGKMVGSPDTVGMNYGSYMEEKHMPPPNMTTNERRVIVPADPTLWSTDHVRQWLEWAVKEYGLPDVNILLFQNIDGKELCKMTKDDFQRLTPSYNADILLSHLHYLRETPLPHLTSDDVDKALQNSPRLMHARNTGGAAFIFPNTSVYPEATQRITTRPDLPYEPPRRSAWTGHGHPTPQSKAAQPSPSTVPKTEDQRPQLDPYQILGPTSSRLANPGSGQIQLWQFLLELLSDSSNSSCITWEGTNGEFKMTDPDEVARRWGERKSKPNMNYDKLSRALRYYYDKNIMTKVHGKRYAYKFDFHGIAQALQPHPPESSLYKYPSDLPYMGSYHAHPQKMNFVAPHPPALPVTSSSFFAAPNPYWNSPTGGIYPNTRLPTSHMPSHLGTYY
Procedure, shortened: as §1

[5] = target: ELF1 (Homo sapiens, UniProt P32519 1-619); conditions: protein: recombinant; tags: N-terminal GST; dsDNA, one strand shown
Procedure, shortened: as §1

[6] = target: T5, EHF (Homo sapiens, UniProt Q9NZC4 1-300); conditions: protein: recombinant; tags: N-terminal GST; dsDNA, one strand shown
T5 sequence: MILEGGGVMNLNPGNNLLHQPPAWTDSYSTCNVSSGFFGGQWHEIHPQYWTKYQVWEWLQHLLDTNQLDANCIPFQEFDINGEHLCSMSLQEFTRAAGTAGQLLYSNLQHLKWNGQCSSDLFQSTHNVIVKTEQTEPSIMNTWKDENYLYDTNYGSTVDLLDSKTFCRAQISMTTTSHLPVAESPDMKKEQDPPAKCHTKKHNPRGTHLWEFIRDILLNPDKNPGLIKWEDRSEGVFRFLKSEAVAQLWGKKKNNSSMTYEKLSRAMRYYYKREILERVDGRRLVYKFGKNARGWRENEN
Procedure, shortened: as §1

[7] = target: SPI1 (Homo sapiens, UniProt P17947 1-270); conditions: protein: recombinant; tags: N-terminal GST; dsDNA, one strand shown
Procedure, shortened: as §1

[8] = target: SPIB (Homo sapiens, UniProt Q01892 1-262); conditions: protein: recombinant; tags: N-terminal GST; dsDNA, one strand shown
Procedure, shortened: as §1

[9] = target: T6, ELK3 (Homo sapiens, UniProt P41970 1-407); conditions: protein: recombinant; tags: N-terminal GST; dsDNA, one strand shown
T6 sequence: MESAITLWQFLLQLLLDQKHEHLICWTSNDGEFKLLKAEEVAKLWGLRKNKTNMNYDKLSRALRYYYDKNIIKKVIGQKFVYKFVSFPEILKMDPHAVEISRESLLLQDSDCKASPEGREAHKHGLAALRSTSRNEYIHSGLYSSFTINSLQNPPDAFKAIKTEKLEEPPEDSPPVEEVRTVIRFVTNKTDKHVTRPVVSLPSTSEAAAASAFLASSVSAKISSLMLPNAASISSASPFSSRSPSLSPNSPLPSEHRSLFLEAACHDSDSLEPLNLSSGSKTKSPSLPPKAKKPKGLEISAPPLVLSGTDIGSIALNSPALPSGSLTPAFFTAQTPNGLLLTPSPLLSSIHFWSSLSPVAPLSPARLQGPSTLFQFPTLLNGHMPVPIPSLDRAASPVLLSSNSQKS
Procedure, shortened: as §1

[10] = target: T7, FEV (Homo sapiens, UniProt Q99581 1-238); conditions: protein: recombinant; tags: N-terminal GST; dsDNA, one strand shown
T7 sequence: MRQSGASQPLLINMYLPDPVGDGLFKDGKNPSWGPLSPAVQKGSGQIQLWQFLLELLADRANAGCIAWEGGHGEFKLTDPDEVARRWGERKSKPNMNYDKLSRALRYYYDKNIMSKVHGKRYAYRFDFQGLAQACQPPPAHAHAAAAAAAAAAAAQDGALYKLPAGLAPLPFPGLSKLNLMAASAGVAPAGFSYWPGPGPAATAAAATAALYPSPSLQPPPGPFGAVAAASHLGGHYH
Procedure, shortened: as §1

[11] = target: ETV5 (Homo sapiens, UniProt P41161 1-510); conditions: protein: recombinant; tags: N-terminal GST; dsDNA, one strand shown
Procedure, shortened: as §1

[12] = target: HSF1 (Homo sapiens, UniProt Q00613 1-529); conditions: protein: recombinant; tags: N-terminal GST; chain copies: 3; dsDNA, one strand shown
Procedure, shortened: as §1

[13] = target: T8, SPIC (Homo sapiens, UniProt Q8N5J4 1-248); conditions: protein: recombinant; tags: N-terminal GST; dsDNA, one strand shown
T8 sequence: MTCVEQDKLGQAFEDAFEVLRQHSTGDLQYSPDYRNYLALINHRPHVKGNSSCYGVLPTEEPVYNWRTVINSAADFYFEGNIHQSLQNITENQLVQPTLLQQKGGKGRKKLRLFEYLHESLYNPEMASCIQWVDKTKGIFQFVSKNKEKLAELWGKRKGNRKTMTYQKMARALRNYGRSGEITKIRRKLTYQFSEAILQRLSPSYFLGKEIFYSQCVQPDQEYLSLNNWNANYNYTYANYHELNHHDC
Procedure, shortened: as §1

[14] = target: ELF4 (Homo sapiens, UniProt Q99607 1-663); conditions: protein: recombinant; tags: N-terminal GST; dsDNA, one strand shown
Procedure, shortened: as §1

[15] = target: T9, ELK4 (Homo sapiens, UniProt P28324-2 1-405); conditions: protein: recombinant; tags: N-terminal GST; dsDNA, one strand shown
T9 sequence: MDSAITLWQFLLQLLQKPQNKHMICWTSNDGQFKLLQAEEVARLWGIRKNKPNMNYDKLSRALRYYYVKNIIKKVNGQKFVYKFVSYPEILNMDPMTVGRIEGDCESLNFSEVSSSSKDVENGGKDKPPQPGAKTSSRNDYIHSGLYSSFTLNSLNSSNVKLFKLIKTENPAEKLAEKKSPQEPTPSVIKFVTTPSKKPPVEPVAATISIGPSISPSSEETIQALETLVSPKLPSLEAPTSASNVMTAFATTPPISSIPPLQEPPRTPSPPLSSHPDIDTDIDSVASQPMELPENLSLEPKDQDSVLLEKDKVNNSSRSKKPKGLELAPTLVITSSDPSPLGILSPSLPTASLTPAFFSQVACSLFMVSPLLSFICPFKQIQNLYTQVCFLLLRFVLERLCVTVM
Procedure, shortened: as §1

[16] = target: T10, ETV2 (Homo sapiens, UniProt O00321 1-342); conditions: protein: recombinant; tags: N-terminal GST; dsDNA, one strand shown
T10 sequence: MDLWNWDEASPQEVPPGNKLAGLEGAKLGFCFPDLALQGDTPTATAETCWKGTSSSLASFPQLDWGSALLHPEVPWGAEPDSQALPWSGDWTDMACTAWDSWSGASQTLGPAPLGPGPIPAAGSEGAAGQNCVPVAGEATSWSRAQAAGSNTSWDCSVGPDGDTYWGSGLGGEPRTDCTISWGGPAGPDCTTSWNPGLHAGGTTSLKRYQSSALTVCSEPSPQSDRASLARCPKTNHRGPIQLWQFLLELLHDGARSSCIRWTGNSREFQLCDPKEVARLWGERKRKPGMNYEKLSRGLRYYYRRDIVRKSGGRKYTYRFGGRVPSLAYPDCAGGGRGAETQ
Procedure, shortened: as §1

[17] = target: T11, ELF3 (Homo sapiens, UniProt P78545 1-371); conditions: protein: recombinant; tags: N-terminal GST; dsDNA, one strand shown
T11 sequence: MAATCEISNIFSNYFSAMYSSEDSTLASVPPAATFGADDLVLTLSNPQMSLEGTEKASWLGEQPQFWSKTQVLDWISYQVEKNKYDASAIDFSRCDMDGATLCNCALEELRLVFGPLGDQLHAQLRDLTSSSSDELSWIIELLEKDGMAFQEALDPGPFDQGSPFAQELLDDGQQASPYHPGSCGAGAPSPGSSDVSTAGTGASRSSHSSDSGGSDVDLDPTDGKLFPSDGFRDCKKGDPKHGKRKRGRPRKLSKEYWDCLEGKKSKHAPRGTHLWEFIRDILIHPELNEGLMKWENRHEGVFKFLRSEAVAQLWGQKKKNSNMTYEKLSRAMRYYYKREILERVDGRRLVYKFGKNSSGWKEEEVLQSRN
Procedure, shortened: as §1

[18] = target: CRX (Homo sapiens, UniProt O43186 1-299); conditions: protein: recombinant; tags: N-terminal GST; dsDNA, one strand shown
Procedure, shortened: as §1

[19] = target: ETV1 (Homo sapiens, UniProt P50549 1-477); conditions: protein: recombinant; tags: N-terminal GST; dsDNA, one strand shown
Procedure, shortened: as §1

Sequence of ETV1 (P50549 whole entry): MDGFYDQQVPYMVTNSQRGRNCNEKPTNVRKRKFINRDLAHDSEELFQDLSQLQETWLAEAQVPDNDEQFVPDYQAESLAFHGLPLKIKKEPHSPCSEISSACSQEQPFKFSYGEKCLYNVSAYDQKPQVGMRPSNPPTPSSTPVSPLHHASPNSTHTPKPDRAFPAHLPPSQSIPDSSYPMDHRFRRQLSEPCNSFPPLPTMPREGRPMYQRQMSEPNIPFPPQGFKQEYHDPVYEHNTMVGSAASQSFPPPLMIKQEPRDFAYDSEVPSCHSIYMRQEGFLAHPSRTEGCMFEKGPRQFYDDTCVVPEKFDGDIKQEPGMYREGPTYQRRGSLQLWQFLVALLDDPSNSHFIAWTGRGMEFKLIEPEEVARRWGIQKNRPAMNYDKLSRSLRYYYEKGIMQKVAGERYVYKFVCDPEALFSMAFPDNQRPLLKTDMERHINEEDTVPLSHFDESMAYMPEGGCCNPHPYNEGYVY
Sequence of ELF1 (P32519 whole entry): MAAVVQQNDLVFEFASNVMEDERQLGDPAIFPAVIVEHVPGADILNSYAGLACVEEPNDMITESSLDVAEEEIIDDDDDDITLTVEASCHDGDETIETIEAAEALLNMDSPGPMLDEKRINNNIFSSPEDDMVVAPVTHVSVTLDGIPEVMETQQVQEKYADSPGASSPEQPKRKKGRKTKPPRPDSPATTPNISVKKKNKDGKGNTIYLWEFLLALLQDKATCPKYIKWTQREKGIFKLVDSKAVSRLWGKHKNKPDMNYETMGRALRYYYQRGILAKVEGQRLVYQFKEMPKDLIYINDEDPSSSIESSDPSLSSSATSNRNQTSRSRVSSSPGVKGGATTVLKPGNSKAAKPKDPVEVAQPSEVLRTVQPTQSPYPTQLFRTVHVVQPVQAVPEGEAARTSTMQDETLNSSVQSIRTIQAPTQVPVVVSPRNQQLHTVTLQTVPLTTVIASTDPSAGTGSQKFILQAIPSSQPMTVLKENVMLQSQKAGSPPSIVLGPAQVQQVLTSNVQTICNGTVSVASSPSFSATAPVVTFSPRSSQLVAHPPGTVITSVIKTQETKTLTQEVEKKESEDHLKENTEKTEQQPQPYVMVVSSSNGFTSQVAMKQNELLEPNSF
Sequence of ELF4 (Q99607 whole entry): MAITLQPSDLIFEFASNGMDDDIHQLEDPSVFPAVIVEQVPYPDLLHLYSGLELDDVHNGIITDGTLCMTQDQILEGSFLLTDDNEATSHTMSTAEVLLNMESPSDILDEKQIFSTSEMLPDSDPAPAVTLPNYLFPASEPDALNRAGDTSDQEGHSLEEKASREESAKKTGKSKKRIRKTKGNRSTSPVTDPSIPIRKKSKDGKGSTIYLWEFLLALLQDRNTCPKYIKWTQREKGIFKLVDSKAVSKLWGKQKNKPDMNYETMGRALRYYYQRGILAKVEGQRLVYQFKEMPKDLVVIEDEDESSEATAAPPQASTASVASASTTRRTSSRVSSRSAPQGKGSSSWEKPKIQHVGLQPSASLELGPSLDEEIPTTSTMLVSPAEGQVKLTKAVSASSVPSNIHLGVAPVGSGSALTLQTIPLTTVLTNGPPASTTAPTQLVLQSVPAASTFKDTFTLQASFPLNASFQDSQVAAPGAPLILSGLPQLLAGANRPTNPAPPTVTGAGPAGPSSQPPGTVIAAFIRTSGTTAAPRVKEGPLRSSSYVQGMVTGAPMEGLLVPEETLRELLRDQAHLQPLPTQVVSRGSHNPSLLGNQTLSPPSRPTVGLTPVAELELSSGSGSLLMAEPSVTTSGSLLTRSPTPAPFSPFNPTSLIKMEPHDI
Sequence of SPIB (Q01892 whole entry): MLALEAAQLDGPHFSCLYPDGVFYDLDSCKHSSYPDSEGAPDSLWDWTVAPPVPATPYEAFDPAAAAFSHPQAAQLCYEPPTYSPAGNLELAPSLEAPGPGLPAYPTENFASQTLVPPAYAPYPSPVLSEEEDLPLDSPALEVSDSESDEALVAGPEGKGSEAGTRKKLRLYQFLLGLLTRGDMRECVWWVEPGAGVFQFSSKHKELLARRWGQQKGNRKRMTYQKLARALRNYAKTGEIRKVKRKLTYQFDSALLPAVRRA
Sequence of ETV5 (P41161 whole entry): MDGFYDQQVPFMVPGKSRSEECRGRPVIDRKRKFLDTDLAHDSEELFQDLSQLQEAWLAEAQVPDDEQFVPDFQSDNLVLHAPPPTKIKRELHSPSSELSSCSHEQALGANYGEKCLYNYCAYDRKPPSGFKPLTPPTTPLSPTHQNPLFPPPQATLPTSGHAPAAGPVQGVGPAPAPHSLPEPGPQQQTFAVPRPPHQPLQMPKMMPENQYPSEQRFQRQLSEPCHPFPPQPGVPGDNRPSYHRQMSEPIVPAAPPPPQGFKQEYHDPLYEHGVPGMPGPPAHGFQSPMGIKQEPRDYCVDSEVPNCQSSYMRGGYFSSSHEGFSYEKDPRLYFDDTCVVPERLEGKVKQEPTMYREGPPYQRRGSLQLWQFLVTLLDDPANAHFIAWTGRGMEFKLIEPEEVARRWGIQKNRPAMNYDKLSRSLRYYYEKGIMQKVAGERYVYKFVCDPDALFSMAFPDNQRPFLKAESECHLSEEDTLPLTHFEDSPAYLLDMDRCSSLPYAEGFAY
Sequence of CRX (O43186 whole entry): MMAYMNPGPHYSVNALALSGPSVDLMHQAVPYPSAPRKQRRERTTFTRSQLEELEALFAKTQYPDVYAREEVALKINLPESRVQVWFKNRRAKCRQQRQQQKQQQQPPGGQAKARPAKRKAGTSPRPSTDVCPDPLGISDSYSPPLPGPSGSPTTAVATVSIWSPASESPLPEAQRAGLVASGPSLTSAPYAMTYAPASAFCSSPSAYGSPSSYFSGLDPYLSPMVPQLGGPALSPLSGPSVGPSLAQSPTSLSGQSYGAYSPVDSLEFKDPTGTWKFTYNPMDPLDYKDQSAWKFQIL
Sequence of HSF1 (Q00613 whole entry): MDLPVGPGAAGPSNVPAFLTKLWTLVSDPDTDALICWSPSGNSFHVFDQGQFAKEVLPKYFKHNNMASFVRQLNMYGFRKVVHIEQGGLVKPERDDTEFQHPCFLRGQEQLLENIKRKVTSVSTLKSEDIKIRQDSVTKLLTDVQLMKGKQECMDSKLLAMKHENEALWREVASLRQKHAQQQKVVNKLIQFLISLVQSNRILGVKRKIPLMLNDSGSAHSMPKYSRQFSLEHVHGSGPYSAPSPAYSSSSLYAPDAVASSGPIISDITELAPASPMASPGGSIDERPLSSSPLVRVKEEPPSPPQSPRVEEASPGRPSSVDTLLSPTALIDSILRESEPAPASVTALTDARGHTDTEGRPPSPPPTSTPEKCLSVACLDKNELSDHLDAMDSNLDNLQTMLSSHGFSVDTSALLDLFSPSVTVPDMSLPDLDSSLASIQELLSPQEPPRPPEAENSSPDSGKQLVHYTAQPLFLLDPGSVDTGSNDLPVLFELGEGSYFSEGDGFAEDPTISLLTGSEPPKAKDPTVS

TGTCTT
binding signal [1]: 1.29 fold enrichment (6-mer frequency, TF over GST control)
binding signal [2]: 1.2 fold enrichment (6-mer frequency, TF over GST control)
binding signal [3]: 1.38 fold enrichment (6-mer frequency, TF over GST control)
binding signal [4]: 1.34 fold enrichment (6-mer frequency, TF over GST control)
binding signal [5]: 1.35 fold enrichment (6-mer frequency, TF over GST control)
binding signal [6]: 1.31 fold enrichment (6-mer frequency, TF over GST control)
binding signal [7]: 1.2 fold enrichment (6-mer frequency, TF over GST control)
binding signal [8]: 1.26 fold enrichment (6-mer frequency, TF over GST control)
binding signal [9]: 1.38 fold enrichment (6-mer frequency, TF over GST control)
binding signal [10]: 1.27 fold enrichment (6-mer frequency, TF over GST control)
binding signal [11]: 1.24 fold enrichment (6-mer frequency, TF over GST control)
binding signal [12]: 1.13 fold enrichment (6-mer frequency, TF over GST control)
binding signal [13]: 1.39 fold enrichment (6-mer frequency, TF over GST control)
binding signal [14]: 1.19 fold enrichment (6-mer frequency, TF over GST control)
binding signal [15]: 1.17 fold enrichment (6-mer frequency, TF over GST control)
binding signal [16]: 1.18 fold enrichment (6-mer frequency, TF over GST control)
binding signal [17]: 1.25 fold enrichment (6-mer frequency, TF over GST control)
binding signal [18]: 1.3 fold enrichment (6-mer frequency, TF over GST control)
binding signal [19]: 1.24 fold enrichment (6-mer frequency, TF over GST control)
